Values joined by “and” are separate entries in the source; they are usually repeats but may differ in a detail not shown here. Equal values may be shown once. Compounds without any hit were thinned out: in the full panel of roughly 83,000, 20% have a hit.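 Cells were grown in 96-well plates and exposed to the test compound at a single concentration for 48 hours; results are reported as percent growth, with values below 10 considered active.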 Active and inactive are the calls of the source.
Columns and labels:
Test in all cases: NCI-60 one-dose screen, 48 h (100 = growth as untreated, 0 = no growth, -100 = all killed)
Conditions in all cases: 10 µM unless noted
NCI-H23 lung = test system: NCI-H23 lung
NCI-H226 lung = test system: NCI-H226 lung
NCI-H322M lung = test system: NCI-H322M lung
HOP-62 NSCLC = test system: HOP-62 NSCLC
NCI-H460 lung = test system: NCI-H460 lung
HOP-92 NSCLC = test system: HOP-92 NSCLC
NCI-H522 lung = test system: NCI-H522 lung
A549/ATCC NSCLC = test system: A549/ATCC NSCLC
786-0 renal = test system: 786-0 renal
COLO 205 colon = test system: COLO 205 colon
DU-145 prostate = test system: DU-145 prostate
K-562 leukemia = test system: K-562 leukemia
MALME-3M melanoma = test system: MALME-3M melanoma
MDA-MB-231 breast = test system: MDA-MB-231 breast
RXF 393 renal = test system: RXF 393 renal
SF-268 CNS = test system: SF-268 CNS
SF-295 CNS = test system: SF-295 CNS
SF-539 CNS = test system: SF-539 CNS
UACC-257 melanoma = test system: UACC-257 melanoma
M14 melanoma = test system: M14 melanoma

Measured: growth

O=C(NC(CSSCC(NC(=O)OCc1ccccc1)C(=O)O)C(=O)O)OCc1ccccc1 (stereo not given)
inactive: NCI-H23 lung 93.2% and 97.3% | NCI-H226 lung 86.1% | NCI-H322M lung 92.9% and 102% | HOP-62 NSCLC 95% and 81.8% | NCI-H460 lung 95% and 107% | HOP-92 NSCLC 63.8% and 78.5% | NCI-H522 lung 70.3% | A549/ATCC NSCLC 80.5% | 786-0 renal 91.2% and 91.1% | COLO 205 colon 96.4% and 91.5% | DU-145 prostate 101% and 118% | K-562 leukemia 84.7% and 78.1% | MALME-3M melanoma 86.6% and 104% | MDA-MB-231 breast 90.5% and 108% | RXF 393 renal 81% and 113% | SF-268 CNS 92.4% and 107% | SF-295 CNS 89.6% and 103% | SF-539 CNS 93.7% and 91.8% | UACC-257 melanoma 91.9% | M14 melanoma 93.5% and 88.9%

CCCCCc1cc[n+](CC(=O)c2ccccc2)cc1
inactive: NCI-H23 lung 96.6% and 92.6% | NCI-H226 lung 96.8% and 89% | NCI-H322M lung 92.4% and 96% | HOP-62 NSCLC 90.5% and 108% | NCI-H460 lung 76.7% and 95.4% | HOP-92 NSCLC 67.7% | NCI-H522 lung 95% and 99.3% | A549/ATCC NSCLC 84.1% and 101% | 786-0 renal 97% and 96.3% | COLO 205 colon 87.3% and 101% | DU-145 prostate 105% and 110% | K-562 leukemia 113% and 104% | MALME-3M melanoma 100% and 108% | MDA-MB-231 breast 104% and 106% | RXF 393 renal 98.6% and 110% | SF-268 CNS 103% and 107% | SF-295 CNS 94.1% | SF-539 CNS 96.3% and 102% | UACC-257 melanoma 99% and 106% | M14 melanoma 100%

OCc1cccc(F)c1
active: DU-145 prostate 3.58%
inactive: NCI-H23 lung 79.6% | NCI-H226 lung 104% | NCI-H322M lung 90.2% | HOP-62 NSCLC 100% | NCI-H460 lung 41.8% | HOP-92 NSCLC 118% | NCI-H522 lung 67.8% | A549/ATCC NSCLC 99.3% | 786-0 renal 103% | COLO 205 colon 90.1% | K-562 leukemia 99.4% | MALME-3M melanoma 106% | MDA-MB-231 breast 89.6% | RXF 393 renal 67.8% | SF-268 CNS 97.4% | SF-295 CNS 72.3% | SF-539 CNS 111% | UACC-257 melanoma 101% | M14 melanoma 94.9%

CNc1ccc(O)cc1
inactive: NCI-H23 lung 114% and 104% | NCI-H226 lung 85.2% and 93.6% | NCI-H322M lung 122% and 98.3% | HOP-62 NSCLC 104% | NCI-H460 lung 105% and 115% | HOP-92 NSCLC 102% | NCI-H522 lung 96.3% and 93% | A549/ATCC NSCLC 104% and 114% | 786-0 renal 109% and 106% | COLO 205 colon 132% and 117% | DU-145 prostate 121% and 113% | K-562 leukemia 104% and 118% | MALME-3M melanoma 110% and 107% | MDA-MB-231 breast 104% and 98.9% | RXF 393 renal 95.6% and 114% | SF-268 CNS 121% and 113% | SF-295 CNS 101% | SF-539 CNS 104% and 107% | UACC-257 melanoma 91.5% and 115% | M14 melanoma 118% and 113%

Cn1c(-c2ccccc2)cc(=O)cc1-c1ccccc1
active: DU-145 prostate 3.58%
inactive: NCI-H23 lung 73.8% | NCI-H226 lung 101% | NCI-H322M lung 97% | HOP-62 NSCLC 98.3% | NCI-H460 lung 37.8% | HOP-92 NSCLC 90.3% | NCI-H522 lung 56.4% | A549/ATCC NSCLC 96.4% | 786-0 renal 106% | COLO 205 colon 96.9% | K-562 leukemia 99.8% | MALME-3M melanoma 122% | MDA-MB-231 breast 88.8% | RXF 393 renal 62% | SF-268 CNS 89.9% | SF-295 CNS 93.7% | SF-539 CNS 111% | UACC-257 melanoma 95.1% | M14 melanoma 97.7%

Cc1cc(=NO)cc(C)n1O
inactive: NCI-H23 lung 109% | NCI-H226 lung 114% | NCI-H322M lung 94.3% | HOP-62 NSCLC 100% | NCI-H460 lung 107% | HOP-92 NSCLC 111% | NCI-H522 lung 120% | A549/ATCC NSCLC 113% | 786-0 renal 107% | COLO 205 colon 113% | DU-145 prostate 101% | K-562 leukemia 96.8% | MALME-3M melanoma 112% | MDA-MB-231 breast 118% | RXF 393 renal 123% | SF-268 CNS 99.2% | SF-295 CNS 94.4% | SF-539 CNS 104% | UACC-257 melanoma 112% | M14 melanoma 108%

CN(C)C(=N)N=C(N)N
101% (inactive) and -7.3% (active): RXF 393 renal
108% (inactive) and -0.171% (active): UACC-257 melanoma
inactive: NCI-H23 lung 100% and 120% | NCI-H226 lung 110% and 133% | NCI-H322M lung 107% and 154% | HOP-62 NSCLC 95.5% and 99.5% | NCI-H460 lung 113% and 125% | HOP-92 NSCLC 114% and 122% | NCI-H522 lung 64.1% and 166% | A549/ATCC NSCLC 99.8% and 118% | 786-0 renal 103% and 101% | COLO 205 colon 135% | DU-145 prostate 120% | K-562 leukemia 130% | MALME-3M melanoma 116% and 269% | MDA-MB-231 breast 95.8% and 114% | SF-268 CNS 99.9% and 103% | SF-295 CNS 113% and 178% | SF-539 CNS 98.5% and 109% | M14 melanoma 99.2% and 101%

CC(C)=NOC(C)C(=O)O (stereo not given)
inactive: NCI-H23 lung 108% | NCI-H226 lung 104% | NCI-H322M lung 118% | HOP-62 NSCLC 110% | NCI-H460 lung 107% | HOP-92 NSCLC 73% | NCI-H522 lung 111% | A549/ATCC NSCLC 98.8% | 786-0 renal 97.8% | COLO 205 colon 111% | DU-145 prostate 147% | K-562 leukemia 76.5% | MALME-3M melanoma 112% | MDA-MB-231 breast 99.8% | RXF 393 renal 116% | SF-268 CNS 101% | SF-295 CNS 93.1% | SF-539 CNS 102% | UACC-257 melanoma 92.9% | M14 melanoma 94.4%

COC(=O)c1cc(C(=O)OC)cc([N+](=O)[O-])c1
inactive: NCI-H23 lung 105% | NCI-H226 lung 108% | NCI-H322M lung 117% | HOP-62 NSCLC 94.8% | NCI-H460 lung 113% | HOP-92 NSCLC 105% | NCI-H522 lung 90.6% | A549/ATCC NSCLC 87.7% | 786-0 renal 92.9% | COLO 205 colon 101% | DU-145 prostate 113% | K-562 leukemia 99.7% | MALME-3M melanoma 113% | MDA-MB-231 breast 112% | RXF 393 renal 118% | SF-268 CNS 108% | SF-295 CNS 111% | SF-539 CNS 97.4% | UACC-257 melanoma 82.7% | M14 melanoma 106%

Cc1c(Cl)c(C)c(Cc2c(C)c(Cl)c(C)c(Cl)c2O)c(O)c1Cl
inactive: NCI-H226 lung 15.7% | NCI-H322M lung 16.1% | HOP-62 NSCLC 15.8% | A549/ATCC NSCLC 14.4% | 786-0 renal 49% | COLO 205 colon 79.4% | DU-145 prostate 30.2% | K-562 leukemia 20.1% | SF-268 CNS 19.6% | SF-539 CNS 15.7% | M14 melanoma 22.6%
active: NCI-H23 lung -13% | NCI-H460 lung 5.16% | HOP-92 NSCLC -20% | NCI-H522 lung 7.1% | MALME-3M melanoma -3.69% | MDA-MB-231 breast 2.41% | RXF 393 renal 4.04% | SF-295 CNS 0.164% | UACC-257 melanoma -0.631%

O=C(OCc1ccccc1)c1ccccc1
inactive: NCI-H23 lung 107% and 90.2% | NCI-H226 lung 97.9% and 93.9% | NCI-H322M lung 115% and 106% | HOP-62 NSCLC 94.9% and 90.5% | NCI-H460 lung 109% and 108% | HOP-92 NSCLC 89.6% | NCI-H522 lung 111% and 79.6% | A549/ATCC NSCLC 95.3% and 86.6% | 786-0 renal 95.1% and 96.5% | COLO 205 colon 101% | DU-145 prostate 118% and 101% | K-562 leukemia 104% | MALME-3M melanoma 109% and 102% | MDA-MB-231 breast 88.2% and 102% | RXF 393 renal 91.4% | SF-268 CNS 114% and 99.1% | SF-295 CNS 108% and 103% | SF-539 CNS 107% and 94.9% | UACC-257 melanoma 95.6% and 85% | M14 melanoma 104% and 91%

CCCCCCCCCCCCCCCCC(=O)O
inactive: NCI-H23 lung 97.6% | NCI-H226 lung 101% | NCI-H322M lung 98% | HOP-62 NSCLC 104% | NCI-H460 lung 108% | HOP-92 NSCLC 110% | NCI-H522 lung 102% | A549/ATCC NSCLC 104% | 786-0 renal 97.7% | COLO 205 colon 114% | DU-145 prostate 107% | K-562 leukemia 89.5% | MALME-3M melanoma 98.3% | MDA-MB-231 breast 105% | RXF 393 renal 99.5% | SF-268 CNS 102% | SF-295 CNS 104% | SF-539 CNS 106% | UACC-257 melanoma 101% | M14 melanoma 104%

CCOC(C)=N
inactive: NCI-H23 lung 105% | NCI-H226 lung 112% | NCI-H322M lung 146% | HOP-62 NSCLC 101% | NCI-H460 lung 114% | HOP-92 NSCLC 89.7% | NCI-H522 lung 87.3% | A549/ATCC NSCLC 101% | 786-0 renal 100% | COLO 205 colon 122% | DU-145 prostate 118% | K-562 leukemia 102% | MALME-3M melanoma 177% | MDA-MB-231 breast 106% | RXF 393 renal 114% | SF-268 CNS 106% | SF-295 CNS 121% | SF-539 CNS 106% | UACC-257 melanoma 104% | M14 melanoma 97.5%
